According to PubChem BioAssay AID1224853 (National Center for Advancing Translational Sciences (NCATS), 2016):
Inconclusive results are not listed. Activity calls are given as the source filed them. The call rests on the fitted dose curve; in most records, active means well fitted inhibition curve with a large enough effect; inconclusive means small, poorly fitted or top-dose-only effect; inactive means no such curve, though single readings can be large or run the other way.

assay: Confirmation assay for measurement of the activity of small molecule inhibitors on Zika virus induced Caspase-3 activity in human astrocytoma cells; details: SNB-19 ZIKV-induced caspase-3/7, luminescence, 6 h; series mostly up to 46.1 µM; activity change, negative = inhibition: at the top concentration
Text: National Center for Advancing Translational Sciences [NCATS] Johns Hopkins University School of Medicine Florida State University Assay Overview: Increase in the Caspase-3 activity indicates an activation of apoptosis cell death pathway caused by Zika virus infection in certain types of neuronal cells including human neural progenitor cells (hNPCs), astrocytes, and astrocytoma cell line (SNB-19). This cell-based caspase-3 activity assay measures the increased caspase-3 activity in the astrocytoma cell line (SNB-19) after a 6-hour Zika virus infection with a luminescence readout. A decrease in the luminescence signal in this assay by small molecule treatment indicates an inhibitory effect of that small molecule on the Zika virus induced caspase-3 activity that may correlate with its effect on reduction of Zika virus caused cell death.
Assay Protocol Summary: The medium for SNB-19 cells is composed of RPMI 1640 (ATCC, Cat.# 30-2001), 10% fetal bovine serum (FBS) (GE healthcare Life Sciences, Cat.# SH30071.03), and 1% Pen/Strep (Gibco, Cat.# 15140-122). A Caspase-Glo 3/7 assay kit (catalog number G8092; Promega, Madison, WI) was used to detect caspase-3 activity induced by Zika virus infection in human cells. The reagent mixture was reconstituted as described in the protocol from the manufacturer. Polystyrene tissue culture treated and PDL coated white plates were obtained from Greiner Bio-One (Monroe, NC). Cells were seeded in 384- or 1536-well assay plates and cultured at 37 C with 5% CO2 for 16 to 20 hours. The typical cell seeding density in the 1536-well plate assay is 250 cells/well in 3ul medium for SNB-19 cells in tissue culture treated plates. Compounds were added to cells and incubated for one hour before addition of ZIKV solution to cells (2 FFU/cell). After incubation at 37 C with 5% CO2 for 6 hours, the reagent mixture of Caspase-Glo 3/7 assay kit was added to each well, followed by incubation at room temperature for 30 minutes. The luminescence intensity of the assay plates was measured using a ViewLux plate reader (PerkinElmer). Data were normalized by using the cell-containing wells without ZIKV as a negative control (0% induction of caspase 3/7 activity) and wells containing ZIKV infected cells (Caspase-3 activity induced) as a positive control (100% induction of caspase 3 activity). The percentage inhibitions of the increased Caspase-3 activity by small molecule inhibitors were then calculated.

| SMILES | activity change, negative = inhibition | Potency |
| --- | --- | --- |
| O=C1CCC[C@@H]2[C@H]3CCCN4CCC[C@@H](CN12)[C@@H]34 | 1.01% (inactive) |  |
| CC(C)N[C@@H]1CCn2c(=O)[nH]c3cccc(c32)[C@@H]1O | -1.27% (inactive) |  |
| O=C1C=CC[C@@H]2[C@H]3CCCN4CCC[C@@H](CN12)[C@@H]34 | 18.5% (inactive) |  |
| CC(C)[N+](C)(CCC(C(N)=O)(c1ccccc1)c1ccccc1)C(C)C | 1.37% (inactive) |  |
| O=S(=O)(CC1CS1)c1ccc(Oc2ccccc2)cc1 (centres undefined) | -24.8% (inactive) |  |
| CC(C)[C@H]1C(=O)N[C@H](CO)Cc2c[nH]c3cccc(c23)N1C | 2.51% (inactive) |  |
| O=C(Nc1ccc(Br)cc1)c1cc(Br)cc(Br)c1O |  | 6.9 µM (active) |
| COP(=S)(OC)SCN1C(=O)c2ccccc2C1=O | -5.52% (inactive) |  |
| Oc1ccc([C@H]2CNCc3c2ccc(O)c3O)cc1O | 9.68% (inactive) |  |
| Cc1ccc([N+](=O)[O-])[c]2c1[O][Hg]2 |  | 10.9 µM (active) |
| O=c1c2ccccc2[se]n1-c1ccccc1 |  | 17.3 µM (active) |
| S=C(SSC(=S)N1CCCCC1)N1CCCCC1 | -16.3% (inactive) |  |
| CC(O)CN1CCN(CC(=O)[O-])CCN(CC(=O)[O-])CCN(CC(=O)[O-])CC1.[Gd+3] (centres undefined) | 11.9% (inactive) |  |
| COC1(CS(=O)c2ccccc2)CCN(CCc2c[nH]c3ccc(F)cc23)CC1 (centres undefined) | 12.7% (inactive) |  |
